Bioassay records (PubChem BioAssay)
ALR inh: human ALR oxidase inhibition via reduced H2O2; inhibition, % (no concentration beside the values); 290,000 compounds, 3.8% hits; purified ALR, DTT oxidation, H2O2 HRP-luminol luminescence;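 active means mean replicate inhibition above about 79%, with every replicate also reaching it, limit read from the data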
Target sequence (P55789 whole entry, looked up): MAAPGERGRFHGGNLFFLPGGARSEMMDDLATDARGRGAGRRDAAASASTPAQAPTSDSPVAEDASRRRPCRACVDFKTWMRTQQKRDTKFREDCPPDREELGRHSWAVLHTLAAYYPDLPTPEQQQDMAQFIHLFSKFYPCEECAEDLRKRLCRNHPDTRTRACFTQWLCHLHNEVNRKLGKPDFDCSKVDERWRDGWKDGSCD
NTR1 agonist: NTR1 (human) agonism; P30989; NTR1-U2OS beta-arrestin-GFP spot imaging, agonist mode; activation, % at 20 µM; 330,000 compounds, 0.17% hits; AID 493036;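 active means activation at or above 40% of the spot to cytoplasm intensity ratio, with at least 20 cells analyzed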;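 further: 0% = DMSO without peptide and 100% = 100 nM NTR1 peptide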
UBC9 SUMO inh: blocks human SUMOylation mediated by UBC9 | P63279 | inhibition, % at 35 µM | HTRF SUMOylation assay, SAE1/SAE2 + UBC9, in vitro | AID 2006 | 290,000 compounds, 0.36% hits; in the data active means inhibition above about 50%, passing the limit was not always enough
Target sequence (P63279 whole entry, looked up): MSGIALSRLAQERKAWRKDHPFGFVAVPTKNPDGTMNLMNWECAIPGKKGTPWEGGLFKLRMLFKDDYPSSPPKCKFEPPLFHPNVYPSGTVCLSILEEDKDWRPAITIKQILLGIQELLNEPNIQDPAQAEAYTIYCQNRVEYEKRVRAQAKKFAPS
H9c2 protect: protects H9c2 cardiomyocytes from peroxide injury; H2O2 injury protection, ATPLite, 2 h; protection from H2O2 cell death, % at 20 µM; 360,000 compounds, 0.63% hits;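 active means compounds giving at least 50% protection of heart cells from peroxide-induced death in the single-dose screen, raw or plate-pattern-corrected value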;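 further: 0% = DMSO wells with peroxide and 100% = DMSO wells without peroxide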
An asterisk follows results filed as active. The list is not random: actives were taken first. Their share in the collection is about 3.9%.

What do the screens show for `Cc1ccc(/C=C2/C(=O)NC(=O)N(CC3CCCO3)C2=O)s1` (stereo unspecified)?
ALR inh: 97*; NTR1 agonist: 12; UBC9 SUMO inh: 8; H9c2 protect: 6

What do the screens show for `COc1ccc(N/N=C/c2c(O)n(-c3cccc(C)c3)c(=O)[nH]c2=O)cc1`?
ALR inh: 99*; NTR1 agonist: 0; UBC9 SUMO inh: 3; H9c2 protect: -7

How did CCOC(=O)c1c(NS(=O)(=O)c2ccccc2)n(CCCOC)c2nc3ccccc3nc12 do in these assays?
ALR inh: 23; NTR1 agonist: -1; UBC9 SUMO inh: 100*; H9c2 protect: -1

How did Cc1c(N=Cc2c(O)n(CCc3ccc(F)cc3)c(=O)[nH]c2=O)c(=O)n(-c2ccccc2)n1C do in these assays?
ALR inh: -2; NTR1 agonist: 0; UBC9 SUMO inh: 0; H9c2 protect: 12

What do the screens show for `Cc1ccccc1Cc1c(C)nc2nc(SCC(=O)N3CCC4(CC3)OCCO4)nn2c1C`?
ALR inh: -2; NTR1 agonist: -2; UBC9 SUMO inh: 7; H9c2 protect: 1

Results for CCn1nc(-c2ccccc2)nc2c(=O)n(C)c(=O)nc1-2 ?
ALR inh: -71; NTR1 agonist: -2; UBC9 SUMO inh: 104*; H9c2 protect: 8

Results for CCC(C(=O)Nc1ccc(Cl)cc1)N1CCCC1=O (stereo unspecified) ?
ALR inh: -7; NTR1 agonist: -1; H9c2 protect: -3

Results for COc1ccc(CNCCc2c[nH]c3ccccc23)c(OC)c1OC ?
ALR inh: 1; NTR1 agonist: -1; UBC9 SUMO inh: -10; H9c2 protect: -7

How did NCCc1c(Cc2ccccc2)[nH]c2ccccc12 do in these assays?
ALR inh: 10; NTR1 agonist: -1; H9c2 protect: 1

What do the screens show for `Cc1nc2c(=O)n(C)c(=O)nc-2n(C)n1`?
ALR inh: -37; NTR1 agonist: 0; UBC9 SUMO inh: 103*; H9c2 protect: -32

What do the screens show for `O=C(O)c1ccc(-[n+]2c(-c3ccccc3)cc(-c3ccccc3)cc2-c2ccccc2)cc1`?
ALR inh: 5; NTR1 agonist: -2; H9c2 protect: 11

What do the screens show for `Cc1cc(/C=C2\C(=O)NC(=O)N(c3cccc(F)c3)C2=O)c(C)n1-c1ccc(C(=O)O)c(Cl)c1`?
ALR inh: 45; NTR1 agonist: 1; UBC9 SUMO inh: 14; H9c2 protect: 2

How did CN1C(=O)c2ccccc2NC(=O)C1Cc1ccccc1 (stereo unspecified) do in these assays?
ALR inh: 98*; NTR1 agonist: -2; UBC9 SUMO inh: 28; H9c2 protect: -3

How did Cc1c(CC(=O)N2C[C@H]3C[C@@H](C2)c2cccc(=O)n2C3)c(=O)oc2c(C)c(O)ccc12 do in these assays?
ALR inh: 89*; NTR1 agonist: -2; UBC9 SUMO inh: 54; H9c2 protect: -1

What do the screens show for `CCc1cc(=O)oc2cc(OCC(=O)N3C[C@H]4C[C@@H](C3)c3cccc(=O)n3C4)c(Cl)cc12`?
ALR inh: -24; NTR1 agonist: 2; UBC9 SUMO inh: -6; H9c2 protect: 3

How did C[C@H]1CCC[C@H](O)CCCCCc2cc(O)cc(O)c2C(=O)O1 do in these assays?
ALR inh: 39; NTR1 agonist: 2; UBC9 SUMO inh: 5; H9c2 protect: -14

How did Cc1ccc(N2C(=O)NC(=O)/C(=C/c3ccc(-c4ccc(C(=O)O)c(Cl)c4)o3)C2=O)cc1 do in these assays?
ALR inh: 97*; NTR1 agonist: 0; UBC9 SUMO inh: 25; H9c2 protect: -2

Results for COc1ccc(-c2nc3ccccc3c(=O)n2-c2ccc(OC)cc2)cc1 ?
NTR1 agonist: 2; UBC9 SUMO inh: 7; H9c2 protect: 4

How did Cc1cccc(NC(=O)N2CCCC2)c1 do in these assays?
ALR inh: -4; NTR1 agonist: -1; UBC9 SUMO inh: 10; H9c2 protect: -3

How did Cc1ccc(/C=C2/C(=O)NC(=O)N(CCc3ccc(F)cc3)C2=O)s1 do in these assays?
ALR inh: 29; NTR1 agonist: 6; UBC9 SUMO inh: 2; H9c2 protect: -7

How did COc1cccc(OP(=O)(Nc2ccccc2)Oc2cccc(OC)c2)c1 do in these assays?
ALR inh: 10; NTR1 agonist: 13; UBC9 SUMO inh: -7; H9c2 protect: 70*

How did COc1cccc2c1O[C@H]1C(=O)CC[C@H]3CN(C)CCC231 (stereo partly specified) do in these assays?
ALR inh: -8; NTR1 agonist: -2; H9c2 protect: 4

How did COc1ccc(N2C(=O)/C(=C/c3ccc(C)o3)C(=O)NC2=S)cc1 do in these assays?
NTR1 agonist: 0; UBC9 SUMO inh: 8; H9c2 protect: 10

What do the screens show for `O=P(Nc1ccccc1)(Oc1ccccc1)Oc1ccccc1`?
ALR inh: -4; NTR1 agonist: 4; UBC9 SUMO inh: 0; H9c2 protect: 54*

What do the screens show for `CN1C(=O)C(Cc2ccccc2)C(=O)N(C)C1=O`?
H9c2 protect: 6

Results for O=C1NC(=S)N(c2ccc(F)cc2)C(=O)/C1=C/c1ccco1 ?
ALR inh: 93*; NTR1 agonist: -1; UBC9 SUMO inh: 66*

What do the screens show for `CCN1CCN(c2nc3c(c(=O)[nH]2)CCCC3)CC1`?
NTR1 agonist: 0; UBC9 SUMO inh: 20; H9c2 protect: 62*

Results for COc1ccc(OC)c(N2C(=O)/C(=C/c3ccco3)C(=O)NC2=S)c1 ?
ALR inh: 4; NTR1 agonist: 0; UBC9 SUMO inh: 94*

Results for C=C1C(=O)O[C@H]2C[C@@H](C)[C@@H]3C=CC(=O)[C@@]3(C)C[C@H]12 ?
NTR1 agonist: 2; UBC9 SUMO inh: 2

How did C/C=C1\NC(=O)[C@@H](NC(=O)[C@H](CCc2ccc(O)cc2)NC(=O)[C@H](C)NC(=O)[C@H](O)CO)[C@@H](C)OC(=O)[C@H](C(C)C)NC(=O)[C@H](Cc2ccc(O)cc2)N(C)C(=O)[C@H](Cc2ccccc2)N2C(=O)C(CC[C@H]2O)NC1=O (stereo partly specified) do in these assays?
NTR1 agonist: 1; H9c2 protect: 7

How did COC(=O)C(O)(c1ccc(NC(=O)Oc2ccccc2)cc1)C(F)(F)F (stereo unspecified) do in these assays?
ALR inh: -3; NTR1 agonist: 0; UBC9 SUMO inh: -5; H9c2 protect: -7

What do the screens show for `Cc1ccc(/C=C2\C(=O)NC(=O)N(CCc3ccc(F)cc3)C2=O)s1`?
ALR inh: 96*; NTR1 agonist: 25; UBC9 SUMO inh: 6; H9c2 protect: -1

Results for O=C1C=C2C=C[C@H]3C[C@]2(O1)[C@@H]1CCCCN13 ?
ALR inh: -4; NTR1 agonist: -1; UBC9 SUMO inh: -11; H9c2 protect: 10

How did O=C1NC(=O)C2(Cc3ccccc3N3CCCC32)C(=O)N1 (stereo unspecified) do in these assays?
ALR inh: 99*; NTR1 agonist: 1; UBC9 SUMO inh: 5; H9c2 protect: 6

Results for O=C1NC(=S)N(c2ccc(F)cc2)C(=O)/C1=C\c1ccoc1 ?
UBC9 SUMO inh: 29; H9c2 protect: 4

What do the screens show for `COc1cc(C(=O)OC2C[C@H]3CC[C@@H](C2)N3C)ccc1O` (stereo partly specified)?
ALR inh: 68; NTR1 agonist: -1; UBC9 SUMO inh: 11; H9c2 protect: 1

What do the screens show for `CC1=CC2OC3CC4OC(=O)C=CC=CC(=O)OCCC(C)C(O)C(=O)OCC2(CC1)C4(C)C31CO1` (stereo unspecified)?
H9c2 protect: 57*
